# Results: PubChem BioAssay
# The source made the active and inactive calls. Unless noted, no rule for the calls is given here.
# Tests used:
# [1] = system: XIP peptide (Xip251-270) binding; test: small-molecule binders of XIP peptide, primary screen, biochemical, small-molecule microarray, fluorescence 635/667 nm, 0.1 µg/mL protein (AID 1182); details: fluorescent protein binding, 635 nm, higher = more signal, called active from +8 up or from −8 down
# XIP peptide (Xip251-270) = test: small-molecule binders of XIP peptide, primary screen, biochemical, small-molecule microarray, fluorescence 635/667 nm, 0.5 µg/mL protein (AID 1183); details: small-molecule microarray binding, fluorescence 635 nm; higher = more signal
# [2] = Plasmodium falciparum growth inhibition, primary screen, strain 3D7, DAPI fluorescence, 100 nL (AID 1184);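 also: parasites grown inside human red blood cells in medium with human serum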; details: P. falciparum 3D7 growth, 3 d, higher = more signal
# [3] = molecular target: Homeobox protein Hox-A13 (Mus musculus) (UniProt Q62424); test: inhibitors of HoxA13-DNA binding, primary screen, biochemical, fluorescence polarization, labeled oligonucleotide (AID 1185); details: 15 min, higher = more signal, called active from +8 up or from −8 down
# [4] = inhibitors of hydroxyurea-induced Chk1 phosphorylation, primary screen, imaging, HeLa, phospho-Chk1 antibody, percent positive cells (AID 1186); details: hydroxyurea-induced phospho-Chk1 immunofluorescence imaging, higher = more signal
# [5] = inhibitors of hydroxyurea-induced Chk1 phosphorylation, primary screen, imaging, HeLa, phospho-Chk1 nuclear intensity (AID 1187); details: hydroxyurea-induced phospho-Chk1 immunofluorescence imaging, higher = more signal
# Sequence of Homeobox protein Hox-A13 (Mus musculus) (Q62424 whole entry, looked up): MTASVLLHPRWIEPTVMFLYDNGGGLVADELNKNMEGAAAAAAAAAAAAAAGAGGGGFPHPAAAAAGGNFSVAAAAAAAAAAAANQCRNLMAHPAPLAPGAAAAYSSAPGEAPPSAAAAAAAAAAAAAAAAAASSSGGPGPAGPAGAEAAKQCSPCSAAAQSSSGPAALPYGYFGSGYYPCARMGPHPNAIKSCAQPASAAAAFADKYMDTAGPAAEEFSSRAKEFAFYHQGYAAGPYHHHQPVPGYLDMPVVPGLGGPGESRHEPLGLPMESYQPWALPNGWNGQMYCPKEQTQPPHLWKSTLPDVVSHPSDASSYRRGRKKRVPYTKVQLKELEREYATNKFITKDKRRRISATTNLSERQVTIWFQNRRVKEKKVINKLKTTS
Compound,composite z-score [1],composite z-score (XIP peptide (Xip251-270)),z-score [2],z-score [3],z-score [4],z-score [5]
COC(=O)[C@@]1(Cc2ccccc2N=[N+]=[N-])N=C(c2ccc(OCCCO)cc2)O[C@H]1c1ccccc1CN=[N+]=[N-],0.367 (inactive),0.82,-2.29,1.05 (inactive),-0.352 (inactive),-0.735 (inactive)
C=CC[C@]1(C(=O)O)N=C(c2ccc(OCCCO)cc2)O[C@H]1c1ccccc1,1.81 (inactive),0.615,-1.63,-4.1 (inactive),-0.0836 (inactive),0.409 (inactive)
COCCOC(=O)N1C(=O)[C@@]2(c3cc(C#CCCO)ccc31)[C@H](C(=O)N1CCCCCCC1)[C@H]1C(=O)O[C@H](c3ccccc3)[C@H](c3ccccc3)N1[C@@H]2c1ccc(O)cc1,1.48 (inactive),0.63,-0.303,-0.579 (inactive),-0.424 (inactive),-0.457 (inactive)
O=C(CS)NCCCCCNC(=O)[C@H]1C[C@H]2C(=O)N3CCC[C@H]3C(=O)N2[C@H]1c1ccc(O)cc1,0.215 (inactive),-1.02,-0.0463,-3.01 (inactive),0.23 (inactive),0.426 (inactive)
CN(C)CCCC[C@@H]1NC(=O)[C@@H]2C[C@H](C(=O)O)[C@H](c3ccc(O)cc3)N2C1=O,0.646 (inactive),0.386,-1.35,2.19 (inactive),0.317 (inactive),0.448 (inactive)
C=C(CCCC)/C(=C/C[C@@H](OC(=O)c1ccncc1)c1cccc(OCCO)c1)c1cc(C(=O)OC)ccc1OC,1.33 (inactive),0.74,-3.09,-3.11 (inactive),0.0994 (inactive),0.74 (inactive)
COC(=O)[C@@]1(Cc2ccccc2)[C@H]2c3cc(C(=O)N4CCCC4)n(CCN4CNCC4=O)c3C[C@H]2CN1C(=O)c1ccccc1,1.12 (inactive),-0.127,-1.12,-5.22 (inactive),0.421 (inactive),0.912 (inactive)
O=C1c2ccccc2[C@@]2(Cc3ccccc3N(CC(F)(F)F)C2=O)[C@H](c2ccc(CO)cc2)N1C1CCCCC1,0.586 (inactive),0.536,-0.361,0.601 (inactive),-0.202 (inactive),-0.26 (inactive)
O=C1O[C@H](c2ccccc2)[C@H](c2ccccc2)N2[C@H]1[C@@H](C(=O)NC[C@H](O)c1ccccc1)[C@]1(C(=O)Nc3ccc(C#CC4=CCCCC4)cc31)[C@H]2c1ccc(OCCO)cc1,1.21 (inactive),0.658,-0.435,3.43 (inactive),-0.22 (inactive),-0.301 (inactive)
Cc1ccccc1C(O)C1C=CC2C(=O)N(c3ccccc3)C(=O)C2N1Nc1ccc(C#N)cc1 (centres undefined),3.08 (inactive),0.761,-0.494,-0.699 (inactive),-0.873 (inactive),-0.982 (inactive)
C=CC[C@]1(C(=O)N2CCCCC2)N=C(c2ccc(OCCCO)cc2)O[C@H]1c1ccccc1N=[N+]=[N-],1.01 (inactive),0.851,-2.21,-3.92 (inactive),-0.135 (inactive),0.224 (inactive)
CO[C@]12C=C(Br)[C@@H](C[C@@H]1c1ccccc1)[C@@]1(CO1)C2=O,0.484 (inactive),0.521,-1.03,-0.507 (inactive),-0.655 (inactive),-0.337 (inactive)
CC(C)N1CC=CC23O[C@@H]4/C=C\CCCOC(=O)C4[C@H]2C(=O)N(CCO)[C@@H]3C1=O (some centres undefined),1.85 (inactive),0.122,-0.348,-5.41 (inactive),-1.32 (inactive),-0.544 (inactive)
COC(=O)C1=CC(c2ccc(CO)cc2)=CC(c2cccs2)N(Cc2cccc(OC(F)(F)F)c2)C=C1C(=O)OC (centres undefined),2.19 (inactive),0.79,-1.91,-8.1 (active),0.311 (inactive),0.206 (inactive)
O=C(NCc1ccccc1)[C@@]1(CCS(=O)(=O)c2ccccc2)COC(c2ccc(OCCCO)cc2)=N1,1.13 (inactive),0.881,-2.26,-4.72 (inactive),-0.712 (inactive),-0.464 (inactive)
CC(=O)NCCCC[C@@H]1NC(=O)[C@H]2C[C@@H](C(=O)NCCCCCCN(C)C)[C@@H](c3ccc(O)cc3)N2C1=O,1.76 (inactive),0.832,-1.01,-1.9 (inactive),0.0655 (inactive),0.0377 (inactive)
CCCC=C(CCC)[C@@H](NS(=O)(=O)c1ccc(-c2ccccc2)cc1)c1ccc(C(=O)OC)cc1,0.046 (inactive),-0.203,-1.37,-1.02 (inactive),-0.361 (inactive),-0.761 (inactive)
C=CC[C@]1(C(=O)OC)N=C(c2ccc(OCCCO)cc2)O[C@H]1c1ccccc1CN=[N+]=[N-],-0.127 (inactive),-0.239,-2.35,-1.99 (inactive),-0.0854 (inactive),0.137 (inactive)
COc1ccc([C@H]2C[C@H]3C(Br)=C[C@]2(OC)C(=O)[C@]32CO2)cc1,0.288 (inactive),0.261,0.755,-1.48 (inactive),-0.445 (inactive),-0.0049 (inactive)
CCCC/C=C/[C@H]([C@@H](O)Cc1ccccc1)N(CC#Cc1ccccc1)Cc1ccccc1Br,0.227 (inactive),-1.26,-0.972,0.453 (inactive),-0.138 (inactive),-0.0836 (inactive)
COCCOC(=O)N1C(=O)[C@@]2(c3cc(C#CCCO)ccc31)[C@H](c1ccc(O)cc1)N1[C@H](c3ccccc3)[C@H](c3ccccc3)OC(=O)[C@H]1[C@@H]2C(=O)Nc1nc2ccccc2s1,0.449 (inactive),0.635,-1.04,-1.98 (inactive),-0.534 (inactive),-0.733 (inactive)
CCCNC(=O)[C@@H]1c2ccccc2C(=O)N(C2CCCCC2)[C@H]1c1ccc(CO)cc1,0.521 (inactive),0.749,-0.939,-3.69 (inactive),0.108 (inactive),-0.138 (inactive)
CC(C)=C1C(=O)C(c2ccccc2)=C2CN3C(=O)N(CCc4ccccc4)C(=O)[C@]3(Cc3ccccc3)[C@H]21,-0.315 (inactive),-0.78,-0.774,-0.972 (inactive),0.844 (inactive),0.84 (inactive)
CCC1=C2CN(Cc3ccccc3Br)[C@@H]([C@@H](O)Cc3ccccc3)C2C=CCC1 (some centres undefined),-0.314 (inactive),0.509,-1.92,-7.8 (inactive),-0.0994 (inactive),-0.311 (inactive)
